We go through 60 molecules from PubChem BioAssay AID1851 (National Center for Advancing Translational Sciences (NCATS), 2009).

Each structure is given as a SMILES string. The whole screen tested about 16,000 compounds, of which about 5,800 (36%) were called active. About 23% were inconclusive and are not listed. The list shows a part of the results. A number with no mark means an inactive call. The call rests on the fitted dose curve; in most records, active means well fitted curve in the direction sought with a large enough effect; inconclusive means small, poorly fitted or top-dose-only effect, or effect the other way; inactive means no such curve, though single readings can be large or run the other way.
On the % scale 0 is the no-effect control and ±100 the full control effect.

In the test the target is Cytochrome P450 2C19 (Homo sapiens) (UniProt P33261). Kind of test: Cytochrome panel assay with activity outcomes. The conditions noted are these: recombinant CYP, pro-luciferin dealkylation, luminescence, p450-cyp2c19; series mostly up to 57.1 µM; activity, negative = inhibition: at the top concentration.
Chain of Cytochrome P450 2C19 (Homo sapiens) (P33261 whole entry, looked up): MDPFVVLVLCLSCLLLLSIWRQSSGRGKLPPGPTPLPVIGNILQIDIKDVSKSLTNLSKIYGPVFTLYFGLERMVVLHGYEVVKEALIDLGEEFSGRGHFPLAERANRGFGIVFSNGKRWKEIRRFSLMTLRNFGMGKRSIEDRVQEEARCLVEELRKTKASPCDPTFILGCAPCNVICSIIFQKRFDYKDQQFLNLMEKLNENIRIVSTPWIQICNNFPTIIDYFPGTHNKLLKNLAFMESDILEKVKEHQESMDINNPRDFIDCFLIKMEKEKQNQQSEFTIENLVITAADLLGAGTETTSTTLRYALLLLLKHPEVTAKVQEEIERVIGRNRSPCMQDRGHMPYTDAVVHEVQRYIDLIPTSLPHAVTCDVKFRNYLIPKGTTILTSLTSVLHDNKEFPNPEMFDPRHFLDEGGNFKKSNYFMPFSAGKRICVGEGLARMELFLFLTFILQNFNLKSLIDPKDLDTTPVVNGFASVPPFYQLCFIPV
As usually defined, the AC50 is the concentration giving half of the maximal activity seen. `COc1cc(/C=C(/C#N)c2nc3ccccc3[nH]2)ccc1Oc1ncccc1[N+](=O)[O-]`: the AC50 is 3.98 µM (active).
On to `O=c1cnc2cnc(Oc3ccccc3)nc2n1CCc1ccccc1`, for which the AC50 is 6.31 µM (active).
The same measure, in the same setting: the figure for `NNC(=O)CCSc1ccccc1` is 3.98 µM (active); for `CCOc1ccc(NC(=S)N(Cc2ccc(N(C)C)cc2)Cc2ccco2)cc1` it is 1.58 µM (active).
In the case of `CN1CCN(c2ncc3ncc(=O)n(-c4ccccc4)c3n2)CC1`, the “activity, negative = inhibition” value was 23.5%.
The same measure, in the same setting: the figure for `Cc1nc2cnc(N3CCN(C)CC3)nc2n(-c2ccccc2)c1=O` is -19.9%.
Turning to `COc1ccc(CNc2ccnc(-c3cccnc3)n2)c(OC)c1`, the AC50 is 2 µM (active).
Take `Cc1ccc(-n2cnc(=O)c3cccnc32)cc1`: the “activity, negative = inhibition” value was -15.1%.
With `N#Cc1c(-c2ccccc2)cc(C2CC2)nc1SCC(=O)c1cccs1`, the “activity, negative = inhibition” value was -14.7%.
Consider `N#Cc1c(-c2ccccc2)nc(-c2ccccc2)[nH]c1=O`, for which the “activity, negative = inhibition” value is -24.4%.
With `COc1ccc(CNC(=O)c2cnc(C)cn2)cc1`, the AC50 was 14.1 µM (active).
For `N#CCCn1c(=O)c(-c2cccs2)nc2cnc(OCc3ccccc3)nc21`, the “activity, negative = inhibition” value is -9.15%.
As for `Cc1cccc2c(SCC(=O)NCC3CCCO3)nc(-c3ccc(F)cc3)nc12` (stereo not given), the AC50 is 1.26 µM (active).
For `CN[C@H](CC(=O)O)C(=O)O`, the “activity, negative = inhibition” value is 10.2%.
Take `Cc1ccc(C(C(=O)NC2CCCCC2)N2CCN(C(=O)c3ccco3)CC2)cc1` (stereo not given): the AC50 was 8.91 µM (active).
On to `Cc1noc(C)c1C(=O)N1CCC2(CCN(Cc3ccncc3)CC2)CC1`, for which the “activity, negative = inhibition” value was -40.9%.
Regarding `O=S(=O)(c1ccccc1)N1CCC2(CCN(Cc3ccccc3)CC2)CC1`, the “activity, negative = inhibition” value is -3.37%.
For `O=C(N/N=C/c1c[nH]c2ccccc12)c1ccn(Cc2ccc(Cl)cc2Cl)n1`, the AC50 was 2 µM (active).
As to `CCOC(=O)C1(S(=O)(=O)c2ccccc2)CCN(Cc2ccccc2)CC1`, the AC50 was 2.51 µM (active).
On the same count and under the same terms, for `CNC(=O)/C(C#N)=c1\s/c(=C/C(=O)OC)c(=O)n1-c1ccccc1` the value was 5.01 µM (active); for `C=CCNC(=O)c1onc(CSc2ccc(F)cc2)c1C(=O)O`, 5.62 µM (active); for `COc1cc(C2C(C#N)=C(N)N(Nc3ccccc3)C3=C2C(=O)CC(C)(C)C3)ccc1OCc1cccc(F)c1` (stereo not given), 7.08 µM (active).
Regarding `CN(C)C(=O)N1CCCC(C(=O)NCCc2ccccc2)C1` (stereo not given), the “activity, negative = inhibition” value is -25.2%.
On the same count and under the same terms, for `O=C(O)C1CCC(=O)N(C2CC2)C1c1ccccc1` (stereo not given) the value was -8.66%.
Same read-out and setting: the figure for `Cc1cc2c(nc1C)CCCCN2C[C@H](O)CN1CCCc2nc(-c3ccc(Br)cc3)ccc21` is -10.8% [at 11.4 µM].
Take `COc1ccc(-c2cc(C(F)(F)F)nc(NC3CCCC3)n2)cc1OC`: the AC50 was 22.4 µM (active).
Consider `CCOC(=O)NNc1nncc2ccccc12`, for which the “activity, negative = inhibition” value was -27.7% [at 25.6 µM].
As to `CCN1C(=O)/C(=C/C=C2/SCCN2C)SC1=S`, the AC50 is 14.1 µM (active).
As to `Cc1ccc(SCC(=O)NNC(=O)C2CCCCC2)cc1`, the “activity, negative = inhibition” value is -27.7%.
On the same count and under the same terms, for `O=C(O)C(Cl)(c1ccccc1)c1ccccc1` the value was -2.62% [at 11.4 µM].
The same measure, in the same setting: the figure for `COc1cc(=O)n(C)c2c(OC[C@@H](O)C(C)(C)O)cccc12` is 37.7%; for `C[C@H](CCC(=O)NCC(=O)O)[C@H]1CC[C@H]2[C@H]3[C@@H](C[C@@H](O)[C@]12C)[C@]1(C)CC[C@H](O)C[C@@H]1C[C@@H]3O` it is -2.13% [at 25.6 µM].
On to `COc1ccc(Oc2c(Cl)cnn(-c3ccccc3)c2=O)cc1`, for which the AC50 is 2.24 µM (active).
Same read-out and setting: for `O=C(c1ccc2c(=O)n(Cc3ccco3)c(=S)[nH]c2c1)N1CCN(c2ccccc2)CC1` the value was 2.24 µM (active).
Regarding `O=C(NNC(=O)c1cc2cc3ccccc3nc2s1)c1cccc(C(F)(F)F)c1`, the “activity, negative = inhibition” value is -4.56%.
Same read-out and setting: the figure for `COc1cc2c3cc1Oc1c(OC)c(OC)cc4c1[C@@H](Cc1ccc(O)c(c1)Oc1ccc(cc1)C[C@@H]3N(C)CC2)CN(C)C4` is -44.9% [at 11.4 µM].
For the molecule `CCN(CC)Cc1c(O)ccc2c(=O)c(Oc3ccccc3OC)coc12`, the “activity, negative = inhibition” value is -9.67%.
Take `Cc1noc(C)c1-c1nc(NCCN2CCOCC2)c2ccccc2n1`: the AC50 is 7.94 µM (active).
The same measure, in the same setting: for `Cc1cccc2cc(CN(Cc3ccccc3)C(=O)c3cccc(F)c3)c(Cl)nc12` the value was 2.82 µM (active).
For the molecule `Cc1cc(C)n2nc(SCc3cc(=O)oc4ccc5ccccc5c34)nc2n1`, the AC50 is 8.91 µM (active).
On to `COc1cccc(-c2nccc(NCc3cccc(C)c3)n2)c1`, for which the concentration at half-maximal activity (AC50) is 6.31 µM (active).
On the same count and under the same terms, the figure for `Nc1nc(SCCc2ccccc2)c2[nH]cnc2n1` is 0.631 µM (active).
Still for that read-out and setting: for `Cc1noc(C)c1COc1cccc(C(=O)OCC(=O)N2CC(=O)Nc3ccccc32)c1` the value was 3.16 µM (active).
As to `c1nc(NCCc2cnc[nH]2)c2[nH]cnc2n1`, the activity, negative = inhibition is -12.5% [at 11.4 µM].
Still for that read-out and setting: the figure for `COc1cc2nc(N3CCN(C(=O)OCc4ccccc4)[C@H](C(=O)NC(C)(C)C)C3)nc(N)c2cc1OC` is -23.6%; for `CCOC(=O)[C@H](CCc1ccccc1)N[C@@H](C)C(=O)N1CCC[C@H]1C(=O)O` it is 32.5% [at 25.6 µM].
For the molecule `c1cc(CNCCCN2CCOCC2)ccn1`, the AC50 was 7.94 µM (active).
Consider `CCC1(C)CC(CCNS(=O)(=O)c2ccc(C)cc2)(c2ccc(C)cc2)CCO1` (stereo not given), for which the AC50 was 3.98 µM (active).
In the case of `Cc1cccc(CNc2ncncc2-c2cccc(C#N)c2)c1`, the concentration at half-maximal activity (AC50) is 3.98 µM (active).
On the same count and under the same terms, for `CCN(/C=N/c1sc2c(c1C#N)CCCCC2)CC` the value was 1.26 µM (active).
With `Cc1ccc(C(=O)N/N=C/c2sc(=O)n(Cc3cccc(C(=O)O)c3)c2Cl)cc1`, the “activity, negative = inhibition” value was 7.1%.
Consider `Cc1ccc(CNC(=O)CCNS(=O)(=O)c2ccc3c(c2)c(=O)n(C)c(=O)n3C)cc1`, for which the “activity, negative = inhibition” value was -15.8%.
For `CN(Cc1ccco1)c1ncnc2ccc(-c3ccccc3C(F)(F)F)cc12`, the AC50 was 3.16 µM (active).
Same read-out and setting: the figure for `CN(C)c1ncnc2ccc(-c3ccccc3C(F)(F)F)cc12` is 3.98 µM (active).
On to `CC(N)=O`, for which the “activity, negative = inhibition” value is 18.4%.
Still for that read-out and setting: the figure for `CN(C)CCCc1c2ccccc2nc2ccc(Cl)cc12` is 7.79% [at 11.4 µM]; for `CC(=O)N[C@@H](Cc1c[nH]c2ccccc12)C(=O)OCc1cc(C(F)(F)F)cc(C(F)(F)F)c1` it is -35.8%.
For the molecule `O=C(C[N+]1(c2ccccc2)CCOCC1)c1ccccc1`, the activity, negative = inhibition was -17.3% [at 11.4 µM].
Consider `O=C1C(C2=NC(C(=O)O)C3C(=O)N(c4ccc(Cl)cc4)C(=O)C23)=C(O)c2ccccc21` (stereo not given), for which the “activity, negative = inhibition” value was 19.4%.
For the molecule `Cc1cc(NC(=O)CCCC(=O)OCC(F)(F)C(F)F)cc(C)c1C(=O)O`, the “activity, negative = inhibition” value was -60.4%.
